The sample as a whole holds a higher share of hits than the screen did.
EphB4 ephrin blk – blocks human EphB4 binding to ephrin-B2. AID 720. inhibition, % at 7 µM. 97,000 compounds, 0.15% hits. EphB4 LBD / TNYL-RAW-Alexa532 peptide, fluorescence polarization;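 active = inhibition above the screen-wide mean inhibition plus 3 SD, cut at about 15% in these data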;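 also: 0% = DMSO wells and 100% = excess unlabeled TNYL-RAW peptide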
Target sequence (P54760 whole entry, looked up, the tested form may be a part): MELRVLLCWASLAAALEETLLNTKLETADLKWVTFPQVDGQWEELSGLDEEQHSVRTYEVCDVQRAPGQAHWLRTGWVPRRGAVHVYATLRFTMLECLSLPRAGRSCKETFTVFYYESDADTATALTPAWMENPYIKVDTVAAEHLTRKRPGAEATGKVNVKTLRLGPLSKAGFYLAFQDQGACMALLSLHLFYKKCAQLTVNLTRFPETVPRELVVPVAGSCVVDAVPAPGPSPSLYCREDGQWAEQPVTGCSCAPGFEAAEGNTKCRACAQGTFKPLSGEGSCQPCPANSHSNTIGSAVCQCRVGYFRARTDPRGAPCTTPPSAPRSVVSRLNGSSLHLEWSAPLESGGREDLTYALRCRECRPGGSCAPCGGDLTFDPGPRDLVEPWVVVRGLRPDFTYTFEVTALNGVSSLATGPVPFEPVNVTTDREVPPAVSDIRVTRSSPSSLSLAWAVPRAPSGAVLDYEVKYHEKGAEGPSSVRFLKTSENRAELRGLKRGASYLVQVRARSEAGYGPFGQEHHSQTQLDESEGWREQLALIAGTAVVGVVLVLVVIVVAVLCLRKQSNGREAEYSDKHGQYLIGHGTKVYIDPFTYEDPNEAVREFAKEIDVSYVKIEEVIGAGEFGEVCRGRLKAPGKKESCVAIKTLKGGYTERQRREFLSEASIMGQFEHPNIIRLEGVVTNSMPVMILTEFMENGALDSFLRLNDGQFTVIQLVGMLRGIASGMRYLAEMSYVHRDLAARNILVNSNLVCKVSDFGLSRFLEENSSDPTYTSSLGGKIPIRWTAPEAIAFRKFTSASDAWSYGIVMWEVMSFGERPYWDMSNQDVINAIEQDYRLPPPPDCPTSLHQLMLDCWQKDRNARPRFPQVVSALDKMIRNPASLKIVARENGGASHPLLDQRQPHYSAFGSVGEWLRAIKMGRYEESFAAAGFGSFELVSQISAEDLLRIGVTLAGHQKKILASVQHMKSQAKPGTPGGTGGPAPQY
hDAT+cocaine – modulates human dopamine transporter uptake under cocaine. LLC-PK1 hDAT cells, [14C]-dopamine uptake with cocaine IC80; actives deviate in either direction. B-score at 10 µM. 110,000 compounds, 1.3% hits;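 active = Z score or B-score, a plate-position-corrected score, falls beyond the plate's 99.7% confidence bounds, in either direction; inactive = both scores lie inside the 99.7% bounds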;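 also: scored against the spread of the other compound wells on the same plate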
D1 mod – D1 dopamine receptor (human) allosteric modulation; 58,000 compounds, 5.9% hits; P21728; HEK293 D1, CRE-luciferase, dopamine EC30 potentiation; actives deviate in either direction; B-score at 10 µM;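 active = luminescence count or its row- and column-corrected plate score outside the 99.7% band of the plate's sample wells, on either side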
D1 mod confirm – confirmation of human D1 dopamine receptor allosteric modulators; HEK293 D1 CRE-luciferase, dopamine EC30 potentiation; stronger effect = higher value; shares compounds with D1 mod; 2,200 compounds, 88% hits; luminescence at 10 µM;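 active = luminescence in either of two replicates above the same-plate mean plus 3 SD of the low-dose dopamine control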
D1 ag no DA – activates D1 CRE-luciferase signal without dopamine present | HEK293 D1 CRE-luciferase, luminescence, no dopamine; stronger effect = higher value | AID 646 | 1,900 compounds, 0.8% hits | shares compounds with D1 mod | luminescence at 10 µM; in the data active = luminescence above about 3900
Isoprot counter – isoproterenol response counter-screen activity for D1 modulators; shares compounds with D1 mod; HEK293 D1 CRE-luciferase, isoproterenol EC30 counter-screen; calls only at 10 µM; 2,200 compounds, 63% hits;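 active = luminescence in either replicate above plate mean of wells with a partly effective reference agonist dose plus 3 SD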;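 also: isoproterenol raises cAMP through native beta-adrenoceptor Gs so signal bypasses D1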
An asterisk follows results filed as active; i = inactive; . = no result given; + = active, no number.

SMILES	EphB4 ephrin blk	hDAT+cocaine	D1 mod	D1 mod confirm	D1 ag no DA	Isoprot counter
c1ccc(N2CCN(c3nc4ccccc4n4cnnc34)CC2)cc1	0.1	-0.638	.	.	.	.
C=C1CCN([C@@H](CC(C)C)C(=O)N2CCCC2)S(=O)(=O)c2ccccc21	.	0.125	.	.	.	.
O=C(Cc1cccs1)Nc1ccc(NC(=O)c2ccco2)cc1	-1.6	-0.00567	-0.919	.	.	.
O=c1cc(CO)oc(CN2CCN(c3ccccc3)CC2)c1O	1.4	-0.679	3.09*	7092	1768	i
CCOC(=O)Cc1csc(NC(=O)c2sc3nc4c(C)cc(C)cc4cc3c2N)n1	-2.4	-0.188	.	.	.	.
CCOC(=O)c1sc2nc(N3CCOCC3)c3c(c2c1N)CCCC3	0.7	0.345	1.18	.	.	.
CN(C)c1oc(-c2ccccc2Cl)nc1P(=O)(c1ccccc1)c1ccccc1	-2.1	1.88	.	.	.	.
COC(=O)c1ccsc1NC(=O)C1=COCCO1	1.5	0.812	9.06*	17084*	1496	+
CCOC(=O)c1ccc(N2C(=O)C(O)=C(C(C)=O)C2c2ccc(O)c(OC)c2)cc1 (stereo unspecified)	.	0.175	2.53*	5200	1280	i
O=C(c1cccc2ccccc12)N1CCN(CC2CC=CCC2)CC1 (stereo unspecified)	-3.2	-0.321	4.61*	5828	1612	i
COc1ccc2ncn(-c3ccccc3)c2c1	-0.9	0.818	5.15*	8964*	1568	i
CCS(=O)(=O)n1nc(-c2ccc(Cl)cc2)nc1N	.	0.0416	5.04*	8932*	1784	+
O=C1c2ccccc2C(Nc2ccc(S(=O)(=O)N3CCCCCC3)cc2)N1c1ccccn1 (stereo unspecified)	-6.8	-1.98	.	.	.	.
COC(=O)C(C)N1CCC(=O)c2ccccc2S1(=O)=O (stereo unspecified)	.	-0.533	.	.	.	.
Cc1cc(C(F)F)n2ncc(C(=O)NCc3ccccc3C(F)(F)F)c2n1	0.1	0.123	5.28*	8576*	.	+
Cc1cccc(NC2=NC3(CCCCC3)N=C(N)N2)c1C	-5.0	-0.571	-3.2	.	.	.
c1ccc2c(c1)CCN(c1nc3ccccc3n3cnnc13)C2	-8.5	2.19	7.94*	13016*	1668	+
COc1ccc2c(c1)CC/C(=C\Nc1ccc3c(c1)OCO3)C2=O	-3.4	-0.226	.	.	.	.
CN(C)c1ccc(/C=N/NC(=O)CN(c2cccc(Cl)c2)S(C)(=O)=O)cc1Br	-2.7	-0.635	.	.	.	.
OCCNc1nc(SCc2ccccc2)nc2sc3c(c12)CCC3	-1.1	.	.	.	.	.
CCOC(=O)Cc1nnc(NC(=O)CSc2nnc3c4ccccc4n(C(C)C)c3n2)s1	.	0.328	7.5*	11008*	1700	+
CC1=CC(C)(C)N=C(NC#N)N1	.	0.0911	3.76*	9044*	1768	i
O=C(COc1ccc(/C=N/NC(=O)c2ccccc2)cc1)Nc1ccc([N+](=O)[O-])cc1	6.3	-0.00963	.	.	.	.
COC(=O)CCc1c(C)c(C#N)c2nc3ccccc3n2c1N1CCCC1	-1.6	-0.766	5.54*	10456*	.	+
COC(=O)C[C@H]1c2cc(C(F)(F)F)ccc2S(=O)(=O)N1Cc1ccccc1OC	.	0.344	.	.	.	.
SMILES	EphB4 ephrin blk	hDAT+cocaine	D1 mod	D1 mod confirm	D1 ag no DA	Isoprot counter
c1ccc(-c2nc3nonc3nc2-c2ccccc2)cc1	0.2	.	6.77*	6860*	1656	i
CCO[C@H]1OC(C(=O)NCc2ccccc2)=C[C@@H](c2cn(C(C)=O)c3ccccc23)[C@@H]1CCCO	.	1.06	.	.	.	.
Cc1ccc(Cn2c(SCC(C)C)nc3c2c(=O)[nH]c(=O)n3C)cc1	-2.3	-0.132	7.03*	15640*	1512	+
COc1cc(-c2noc(CCCC(=O)NC3CCCCC3)n2)cc(OC)c1OC	6.8	2.28	.	.	.	.
O[C@@H]([C@H](O)[C@H](O)CBr)[C@H](O)CBr	.	0.149	.	.	.	.
CCN1CCN(c2nc3c(c(=O)[nH]c(=O)n3C)n2CCSc2nc3ccccc3s2)CC1	-2.2	0.139	0.967	.	.	.
COc1ccc(N2C(=O)NC(NC(=O)c3ccncc3)(C(F)(F)F)C2=O)cc1 (stereo unspecified)	0.4	-1.12	.	.	.	.
Cn1c(COc2ccccc2)nnc1SCCC(=O)Nc1ccccc1	-11.0	0.172	1.15	.	.	.
CCC(=O)Nc1nc2c(OC)ccc(OC)c2s1	-2.2	-0.156	2.94*	8516*	1464	i
Brc1ccc2oc3c(N4CCOCC4)ncnc3c2c1	.	-0.5	5.06*	8996*	1872	+
c1ccc(Cc2nnc3sc(-c4ccncc4)nn23)cc1	5.1	1.09	1.63	.	.	.
N#CCSc1nc(N)c(C#N)c(C2CCCCC2)c1C#N	-5.2	-1.6	8.99*	13172*	.	+
CSc1oc(-c2ccco2)nc1S(=O)(=O)c1ccc(F)cc1	.	-0.82	3.43*	11924*	1676	i
C[C@@H](C(=O)Nc1ccc2ccccc2c1)[C@H]1C[C@]1(C)[C@H](NS(=O)(=O)c1ccccc1)c1ccccc1	.	2.12	.	.	.	.
CC(=O)c1cccc(NC(=O)Nc2ccc3c(c2)N(C)C(=O)CS3)c1	-3.9	0.858	.	.	.	.
O=[N+]([O-])c1cccc(C(=Nc2cccc(Cl)c2)NO)c1	-6.4	1.23	.	.	.	.
CC1CCN(CCc2nc3cc(NC(=O)NC4CCCCC4)ccc3n2C)CC1	6.6	-1.61	.	.	.	.
O=C(CSc1ncccc1-c1nc2ccccc2[nH]1)NCc1ccco1	1.8	0.445	-1.97	.	.	.
CCCCC1=NN2C(=N)CC(=O)N=C2S1	-0.6	0.639	.	.	.	.
Cc1nn(Cc2ccccc2)c(Cl)c1C(=O)OCc1nnc(-c2ccccc2)o1	4.0	0.536	-0.00169	.	.	.
CCOC(=O)Cc1nnc(NC(=O)c2ccccc2OCC)s1	.	1.8	2.69*	8096*	1648	+
Cc1ccc(N2C(N)=C(C#N)C(c3ccsc3)C3=C2CC(C)(C)CC3=O)cc1 (stereo unspecified)	7.5	0.389	.	.	.	.
Cc1cccnc1NC1(C(F)(F)F)N=C(c2ccccc2)NC1=O (stereo unspecified)	-0.6	-0.224	.	.	.	.
Cc1ccccc1NC(=O)CN1C(=O)COc2ccc(Cl)cc21	0.1	0.0392	-1.53	.	.	.
c1cncc(-c2nnc3n2N=C(c2cccs2)CS3)c1	-1.3	-0.00348	4.13*	15800*	1740	+
SMILES	EphB4 ephrin blk	hDAT+cocaine	D1 mod	D1 mod confirm	D1 ag no DA	Isoprot counter
O=C(O)c1cc(N2C(=O)C3CC=CCC3C2=O)ccc1NCc1cccnc1 (stereo unspecified)	7.7	.	.	.	.	.
Cc1ccc(-c2nnc3n2N=C(c2ccccc2Br)CS3)cc1	-5.5	1.36	16.4*	15256*	1688	+
CCOC(=O)Nc1ccc2c(c1)N(C(=O)CCN1CCOCC1)c1ccccc1S2=O (stereo unspecified)	-0.3	-0.159	0.343	.	.	.
Brc1cnc(N2CCOCC2)nc1N1CCCCC1	-4.9	-0.137	0.994	.	.	.
CC1CCc2c(C(=O)NCC3CCCO3)csc2C1 (stereo unspecified)	1.6	-0.0179	-0.0422	.	.	.
Cc1cc(C(=O)O)c(C)n1-c1ccccc1	5.6	-1.14	.	.	.	.
CCSC1=NC(C)(C)C=C(C)N1	3.0	0.939	.	.	.	.
COc1ccc(C(=O)c2coc3ccc(O)c(CN4CCCC4)c23)cc1	7.1	-0.0884	-0.254	.	.	.
Cc1ccc(-c2cc3nc(-c4ccccc4)cc(N)n3n2)cc1	-1.0	0.607	.	.	.	.

Assay outcomes from PubChem.
